Results published in ChEMBL document CHEMBL4513216, “Probing the Open Global Health Chemical Diversity Library for Multistage-Active Starting Points for Next-Generation Antimalarials” (ACS Infect Dis, 2020).
Hit rate of the full screen: of about 69,000 compounds, about 8,600 (12%) showed an effect of 50% or more. The list comes from a sample in which strong results are over-represented; it also holds similar structures and randomly drawn compounds.

Each compound was assayed on Plasmodium berghei (assay: Screen against P. berghei liver stage (PbLuc), transformed with Luciferase, at 10uM). Conditions: tested at 10 uM.
Format: functional, HepG2

Row | Structure (SMILES) | INHIBITION [%]
1 | CN(CC(=O)NCC1CCCO1)Cc1nc2c(s1)CCCC2 (stereo not drawn) | 57.1
2 | CCN(Cc1nc2c(cnn2C)c(=O)[nH]1)c1cccc(C)c1 | 11.2
3 | Cn1ccnc1N1CCN(C(=O)Cc2ccc(Cl)cc2)CC1 | -17.2
4 | Cn1cccc1C(=O)N1CCC2(CC1)CN(c1ccccn1)CCO2 | 28.5
5 | Cc1ocnc1C(=O)N(C)[C@@H]1CCC[C@@H](N2CCCC2)[C@@H]1O | 39.3
6 | O=C(NCc1ccccn1)[C@@]12CCO[C@@H]1CCN(Cc1ccccn1)C2 | 51.2
7 | N#Cc1ccccc1CN1C[C@H]2CC[C@@H](C1)N(Cc1cscn1)C2=O | 6.8
8 | COc1cc2c(cc1CN1CCn3c(CO)nnc3C1)CCC2 | 3.91
9 | Fc1ccc(CNCc2nnc3n2CC(C(F)(F)F)CC3)c(F)c1 (stereo not drawn) | 63
10 | O=C(NCC1CC1)[C@@H]1CC[C@@H]2[C@@H](CCN2Cc2ccco2)O1 | -35
11 | COC(=O)[C@@H](NC(=O)c1snnc1-c1ccc(OC)cc1)C(C)C | 24.7
12 | CC1=CC(C)(C)N(CN2C(=O)c3ccccc3C2=O)c2ccccc21 | 44.6
13 | Cc1nc(CNCC(C)c2nc3ccccc3o2)cs1 (stereo not drawn) | 20
14 | Cc1cc(N(Cc2ccon2)S(C)(=O)=O)ccc1Br | -22.6
15 | COCCCNC(=O)CN(C)C(=O)CN(C)c1ccc(C#N)cn1 | -12.1
16 | O=C(Nc1cccc(C2SCCS2)c1)C1CCCN1c1nccs1 (stereo not drawn) | 50.7
17 | CCCc1noc(CN2CCC(C(=O)Nc3cnn(CC)c3)CC2)n1 | 22.3
18 | CC[C@@]1(O)CCN(C(=O)c2ccc(CN3CCCCCC3)cc2)C[C@H]1O | 3.03
19 | CCCn1nccc1NC(=O)CN1CCCC1Cn1cccn1 (stereo not drawn) | 12.3
20 | CCCC(=O)N1CCN(CC(O)COCC)CC1 (stereo not drawn) | -2.53
21 | CN(C)c1ncc(C2Nc3cc(Cl)ccc3C3=NCCCN32)cn1 (stereo not drawn) | 48.4
22 | CCn1nc(C)c(CN(CCOC)Cc2ccccn2)c1C | 4.12

Row | Structure (SMILES) | INHIBITION [%]
23 | COc1ccc2[nH]cc(C(=O)CNc3nc(C)cs3)c2c1 | -29.5
24 | Cc1ncc(CO)c(CN2CCCC2c2nc3c(C)cccc3[nH]2)c1O (stereo not drawn) | -125
25 | CCCc1nnsc1C(=O)N1CCN(CC(C)O)CC1 (stereo not drawn) | 51.7
26 | Cc1[nH]ccc1C(=O)N(C)C1CC(=O)N(Cc2ccccc2)C1=O (stereo not drawn) | 54.4
27 | CC(=O)N1CCCn2nc(CNC(=O)N3CCCCC3)cc2C1 | 14.3
28 | O=C(O)c1ccc2[nH]cc(CN3CCOCC3)c2c1 | -9.76
29 | O=C(NCCc1cccc(Cl)c1)C1CCOCC1 | 27.7
30 | c1cc(CN2CCc3ncnc(C4CCOC4)c3CC2)ccn1 (stereo not drawn) | 29.8
31 | CC(C)c1nc(CC(=O)Nc2nc(CN3CCCCCC3)cs2)cs1 | 59.7
32 | CN(C)C(=O)CCC[S+]([O-])Cc1ccc(Cl)c(Cl)c1 (stereo not drawn) | 57.3
33 | Cc1ccc(C(=O)N2CCC3(CC2)CCN(Cc2ccccn2)C3=O)o1 | 52.2
34 | Oc1nc(N2CCOCC2)nc2c1CCN(Cc1cccc(F)c1)CC2 | 54.5
35 | CCNC(=O)[C@@H]1CCCN1C1(C(=O)NC)CCCCC1 | 10.5
36 | CC(Cn1cncn1)NC(=O)NCc1csc(N(C)C)n1 (stereo not drawn) | 23.6
37 | COCC1CN(C(=O)c2ccoc2)Cc2cnn(CC3CCOCC3)c21 (stereo not drawn) | 51.4
38 | COc1ccc(-n2cc3nc(N)[nH]cc-3c2=O)cc1Cl | 43.3
39 | CCOCc1nnc(NCc2cccnc2)o1 | -0.897
40 | N#Cc1cccnc1NCCNC(=O)N1CCCC(N2CCCC2)C1 (stereo not drawn) | 24.6
41 | COc1ccc(NC(=O)CSC(F)(F)F)cn1 | 66.7
42 | CS(=O)(=O)N1CCc2ccc(=O)n(CCN3CCCC3)c2CC1 | 46.4
43 | CC(c1ccc(F)cc1F)N1CCN(CCC(=O)NC(N)=O)CC1 (stereo not drawn) | -8
44 | Cc1nc2cc(F)ccc2cc1C(=O)N1CCN(CC(C)O)CC1 (stereo not drawn) | -11.5

Row | Structure (SMILES) | INHIBITION [%]
45 | CCC(Nc1nc(C)nc2onc(C)c12)c1nc(C)c(C)s1 (stereo not drawn) | 70
46 | NC(=O)N1C[C@H]2CN(Cc3nccs3)C[C@H]2C1 | 14.8
47 | Cc1n[nH]c(C)c1CCNC(=O)C1CCCN(CC(N)=O)C1 (stereo not drawn) | 74.4
48 | Cc1nsc(C(=O)NCCCc2ccccc2)n1 | 58.1
49 | CN(C)C(=O)N[C@@H]1CN(Cc2ccc3c(c2)OCO3)[C@@H]2CCCO[C@@H]21 | -15.5
50 | CNc1cncc(C2CCCN2S(=O)(=O)c2ccccc2)n1 (stereo not drawn) | -46.6
51 | Cc1cnc(N2C[C@@H]3[C@@H](C2)OCC(=O)N3CCN(C)C)nc1 | 73.3
52 | COc1ncc(C2(O)CCN(Cc3c(F)cccc3F)CC2)c(OC)n1 | 53
53 | O=C(NCc1ccccn1)[C@H]1COC[C@H]2CN(Cc3ccoc3)C[C@H]21 | 31.8
54 | COc1cccc(-c2cc(C(=O)NCCn3nc(C)nc3C)[nH]n2)c1 | -13.6
55 | O=C(NCC1CCN(CCc2ccccc2)C1)c1cc(Cl)c[nH]1 (stereo not drawn) | 72.3
56 | COc1ccc(-c2c[nH]c(C3CC(=O)N(CC(C)C)C3)n2)cc1 (stereo not drawn) | -15
57 | CC(C)c1nc(CN(C)C(=O)CNC(N)=O)cs1 | 41.5
58 | O=C(Cc1ccccc1)N1CCC2(CCN2Cc2ccc(F)cc2)C1 (stereo not drawn) | 1.34
59 | Cc1ccc(C(CNC(=O)NCc2ccccn2)N2CCOCC2)o1 (stereo not drawn) | 11.783
60 | Cc1cc(NC(=O)NCc2cccnc2OC(C)C)no1 | 31.2
61 | Cc1nc(-c2cccnc2)ncc1C(=O)N1CCC(C(C)N(C)C)CC1 (stereo not drawn) | 70.4
62 | Cc1nc(C)n(CCNC2CCN(c3ncnc4c(C)csc34)CC2)n1 | -12.4
63 | CC(C)N(C)CC(=O)Nc1nccn1Cc1ccccc1Cl | -11.9
64 | COCC[C@]1(O)CCN(C(=O)CCn2c(C)cccc2=O)C[C@H]1C | 1.94
65 | CCc1ccc(C(COC)NC(=O)c2ccc(NC(C)=O)cc2)o1 (stereo not drawn) | 18.4
66 | Cc1nccc(N[C@H]2CN(C(=O)CN3CCCC3=O)C[C@@H]2C(C)C)n1 | 62.9

Row | Structure (SMILES) | INHIBITION [%]
67 | O=C(N[C@@H]1CN(Cc2ccccc2)C[C@@H]2CCCO[C@@H]21)C1CC1 | 6.38
68 | O=C(COc1cccc(Cl)c1)N1CCOCC1c1ncon1 (stereo not drawn) | 7.12
69 | Cc1ccc(CSc2nc(N)cc(NCCS(=O)(=O)N(C)C)n2)cc1 | 23.5
70 | CCc1c(O)n(C(C)CC)c(SCC(=O)c2ccccc2)nc1=O (stereo not drawn) | 36.7
71 | Cc1nc(CN2C(=O)CCC23CCN(Cc2cccn2C)CC3)cs1 | 29.3
72 | O=C(Nc1cc(C(F)(F)F)c[nH]c1=O)C1CCNCC1 | 11.9
73 | CC(=O)c1ccc(S(=O)(=O)Nc2cnn(C3CCOCC3)c2)cc1 | -24.1
74 | Cc1nn(C)c(C)c1-c1ccnc(N(C)Cc2noc(C(C)C)n2)n1 | 4.35
75 | CCOCCN1CCN(c2ccc(CN(C)C)cn2)CC1 | 7.24
76 | CN(C)[C@@H]1CCN(C(=O)c2ccsc2)[C@H]1Cc1cccnc1 | 38.1
77 | Cc1n[nH]c(C)c1CCC(=O)N1CCC(O)(CN2CCN(C)CC2)C1 (stereo not drawn) | -15.15
78 | CCOCC1CN(C(=O)c2cccnc2)Cc2cnn(C)c21 (stereo not drawn) | -2.35
79 | COc1ccc(COCC(O)CN2CCC(c3ccn[nH]3)CC2)cc1 (stereo not drawn) | 44.1
80 | Cc1cc(F)ccc1N1CCC(N2C[C@@H](CN(C)C)[C@@H](CO)C2)CC1 | 38
81 | CNC(=O)c1cccnc1N1CCN(Cc2ccccc2)C(CCO)C1 (stereo not drawn) | 3.17
82 | O=C(c1cccnc1)N1CCn2nnc(COc3ccccn3)c2C1 | 41.6
83 | O=C1NC2(CCN(C(=O)c3ccccc3)CC2)CC1c1cccnc1 (stereo not drawn) | -8.19
84 | COc1cccc(CN2C[C@@H]3COC[C@]3(COCc3ccncc3)C2)c1 | 28.4
85 | Cc1onc(-c2ccncc2)c1C(=O)NC1CCCOC1 (stereo not drawn) | 10.8
86 | Cn1cccc1C(=O)N[C@@H]1CN(Cc2cccs2)[C@@H]2COC[C@@H]21 | -4.88
87 | CC(C(=O)Nc1cccc(C(F)(F)F)c1)N(C)CCN1CCOCC1 (stereo not drawn) | 35.2
88 | CCc1nc(C)sc1CN(Cc1ccncc1)C1CCN(C)CC1 | 18.8

Row | Structure (SMILES) | INHIBITION [%]
89 | CC(C)NC(=O)N(C)C1CCN(c2ccccc2Cl)C1=O (stereo not drawn) | -6.61
90 | COc1c(C(=O)NCC(C)Sc2ccccc2)c(C)nn1C (stereo not drawn) | 29.1
91 | Cc1ccc(CNC(=O)CN2C=Nc3ccccc3S2(=O)=O)s1 | 22.3
92 | Cc1nc(CN2C[C@@H](NS(=O)(=O)N(C)C)[C@H](C(C)C)C2)cs1 | 38.3
93 | CCc1ncnc2c1CCN(C(=O)c1ccncc1F)CC2 | -49.3
94 | Cc1cc(CC(=O)NC2CCCN(c3ccccc3F)C2=O)n[nH]1 (stereo not drawn) | 13.6
95 | COCC(=O)N1CCCC(c2cccc(-n3ccnc3)n2)C1 (stereo not drawn) | 36.7
96 | NC(=O)NCC1CCCCN1C(=O)c1cccc(Cl)c1 (stereo not drawn) | -17.4
97 | Cc1nc(C)n(CC2CN(Cc3ccc4c(c3)OCCO4)CCO2)n1 (stereo not drawn) | 1.78
98 | Cc1nnc(CN2CCOC(c3ccc(Cl)c(Cl)c3)C2)o1 (stereo not drawn) | 15.9
99 | O=C(NCC1CCCO1)c1cc(-c2cccnc2)c2cnccc2n1 (stereo not drawn) | 31.3
100 | CN(C)c1cccc(CNC(=O)Nc2cc(C#N)ccc2Cl)n1 | 15.8
101 | CCc1noc(CN2CCN(C(=O)COC)CC2)n1 | 25.6
102 | O=C(CC1CCc2ccccc21)NCCSc1ccccn1 (stereo not drawn) | -8.25
103 | Cc1cc(Cc2cccc(C(F)(F)F)c2)cc(C2CCCNC2)n1 (stereo not drawn) | 80.5
104 | Cc1cc(CN2CCc3nc(-c4ccncc4)nc(O)c3CC2)c(C)s1 | 83.3
105 | Cc1ccc(CN2CCc3nc(C(C)C)nc(O)c3CC2)s1 | 2.55
106 | CC(C#N)CSc1ccccc1NCC(=O)Nc1ccccc1 (stereo not drawn) | 26.5
107 | COc1cc(CNCc2ccnc(N3CCOCC3)c2)cc(OC)c1 | 19.2
108 | COCC1CN(Cc2ccc(OC)cc2)S(=O)(=O)c2cnccc2O1 (stereo not drawn) | 13.9
